Measured values published in PubChem BioAssay.
A number with no mark means an inactive call. For some assays here: Measured potencies and affinities stand elsewhere. Activity calls are given as the source filed them. Unless noted, how the calls were made is not given here.

Key:
[1] = antimalarial activity against Dd2 strain (AID 2302;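 active means growth inhibition above 50% at the single 2 µM test dose, taken to imply half-maximal potency below 2 µM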;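 further: 0% = DMSO untreated growth and 100% = chloroquine plus artemisinin killed control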); settings: P. falciparum Dd2 in RBCs, LDH growth readout, 72 h; at 2 µM; hits give high values
[2] = human hepatoma cell viability loss – ATP luminescence, cytotoxicity control for P. falciparum antimalarial project, primary screen (AID 2303;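 active means inhibition above 50%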;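 further: 0% = DMSO wells and 100% = digitonin-killed cells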); settings: HepG2 viability, 24-48 h, at 10 µM, hits give high values
[3] = target: L-lactate dehydrogenase (Plasmodium falciparum (isolate CDC / Honduras)) (UniProt Q27743); test: PfLDH activity inhibition – cell lysate, 3D7 strain, counter-screen for P. falciparum growth inhibition project (AID 2304);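 further: 0% = vehicle and 100% = reference inhibitor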; settings: P. falciparum 3D7 crude extract, LDH APAD/NBT absorbance; at 2 µM; hits give high values
L-lactate dehydrogenase (Plasmodium falciparum (isolate CDC / Honduras)), sequence (Q27743 whole entry, looked up): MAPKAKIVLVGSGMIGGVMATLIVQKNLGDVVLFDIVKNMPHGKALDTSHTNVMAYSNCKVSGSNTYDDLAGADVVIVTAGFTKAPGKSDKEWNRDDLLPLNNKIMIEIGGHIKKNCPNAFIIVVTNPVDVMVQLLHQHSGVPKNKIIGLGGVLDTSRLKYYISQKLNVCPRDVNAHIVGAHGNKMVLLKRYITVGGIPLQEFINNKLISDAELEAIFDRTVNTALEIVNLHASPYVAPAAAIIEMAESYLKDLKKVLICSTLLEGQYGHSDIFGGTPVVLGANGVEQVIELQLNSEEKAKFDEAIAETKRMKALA

[4] = inhibition of 3D7 malaria parasite growth – strain 3D7 (AID 2306);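 further: 0% = DMSO wells and 100% = chloroquine plus artemisinin control wells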; settings: P. falciparum 3D7 erythrocytic growth, LDH absorbance, 72 h; at 2 µM; hits give high values
[5] = target: Calcium-dependent protein kinase 1 (Plasmodium falciparum (isolate 3D7)) (UniProt P62344); test: PfCDPK1 kinase inhibitors, biochemical, TCAMS library (AID 1159585; cut-off not given, nearly all actives have IC50 up to about 0.98 µM;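 further: inhibitors leave more ATP so luminescence rises with inhibition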); settings: recombinant PfCDPK1, Kinase-Glo ATP depletion luminescence
Calcium-dependent protein kinase 1 (Plasmodium falciparum (isolate 3D7)), sequence (P62344 whole entry, looked up): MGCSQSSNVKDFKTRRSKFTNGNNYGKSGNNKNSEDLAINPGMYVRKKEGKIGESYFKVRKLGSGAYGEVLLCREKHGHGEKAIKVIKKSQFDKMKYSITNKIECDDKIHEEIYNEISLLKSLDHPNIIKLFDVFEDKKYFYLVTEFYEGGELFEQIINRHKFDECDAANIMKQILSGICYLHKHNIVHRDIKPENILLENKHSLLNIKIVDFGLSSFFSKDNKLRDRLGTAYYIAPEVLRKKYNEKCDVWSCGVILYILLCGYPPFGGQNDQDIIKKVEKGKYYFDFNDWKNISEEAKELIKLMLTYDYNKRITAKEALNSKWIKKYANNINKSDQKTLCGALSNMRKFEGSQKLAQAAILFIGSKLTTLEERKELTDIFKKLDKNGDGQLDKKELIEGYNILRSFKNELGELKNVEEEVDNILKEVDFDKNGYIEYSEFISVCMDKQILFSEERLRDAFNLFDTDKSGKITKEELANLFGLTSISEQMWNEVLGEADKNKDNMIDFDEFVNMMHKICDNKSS

[6] = target: Plasmodium falciparum protein kinase 6 (PK6, PF3D7_1337100) (UniProt Q8IDW1); test: PfPK6 kinase inhibitors, biochemical, TCAMS library (AID 1159586); settings: recombinant PfPK6, Kinase-Glo ATP depletion luminescence
Plasmodium falciparum protein kinase 6 (PK6, PF3D7_1337100), sequence (Q8IDW1 1-305): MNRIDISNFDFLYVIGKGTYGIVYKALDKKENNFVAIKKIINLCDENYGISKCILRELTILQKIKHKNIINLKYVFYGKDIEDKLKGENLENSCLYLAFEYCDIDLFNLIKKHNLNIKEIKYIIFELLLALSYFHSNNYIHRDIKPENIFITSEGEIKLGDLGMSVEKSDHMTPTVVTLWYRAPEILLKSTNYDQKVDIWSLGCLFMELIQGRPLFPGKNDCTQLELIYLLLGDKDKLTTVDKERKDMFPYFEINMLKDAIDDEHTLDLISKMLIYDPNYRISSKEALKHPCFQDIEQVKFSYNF

[7] = target: Protein kinase 7 (PK7), Plasmodium falciparum 3D7 (PF3D7_0213400) (UniProt Q7YTF7); test: inhibition of Plasmodium PK7 catalytic activity – biochemical, TCAMS antimalarial set, Kinase-Glo luminescence (AID 1159587); settings: recombinant PfPK7, Kinase-Glo ATP depletion luminescence
Protein kinase 7 (PK7), Plasmodium falciparum 3D7 (PF3D7_0213400), sequence (Q7YTF7 1-343): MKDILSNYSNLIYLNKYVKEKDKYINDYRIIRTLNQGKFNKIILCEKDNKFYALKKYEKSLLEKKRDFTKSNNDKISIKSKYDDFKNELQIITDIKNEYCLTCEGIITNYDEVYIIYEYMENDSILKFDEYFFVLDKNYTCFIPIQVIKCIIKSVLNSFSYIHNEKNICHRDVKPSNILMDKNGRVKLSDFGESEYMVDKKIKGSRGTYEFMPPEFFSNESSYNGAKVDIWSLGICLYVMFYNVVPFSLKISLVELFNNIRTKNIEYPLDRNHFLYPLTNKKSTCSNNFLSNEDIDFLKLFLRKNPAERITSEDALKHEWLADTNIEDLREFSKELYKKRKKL

[8] = target: Calcium-dependent protein kinase 4 (Plasmodium falciparum (isolate 3D7)) (UniProt Q8IBS5); test: PfCDPK4 kinase inhibitors, biochemical, TCAMS library (AID 1159588; cut-off not given, nearly all actives have IC50 up to about 0.91 µM); settings: recombinant PfCDPK4, Kinase-Glo ATP depletion luminescence
Calcium-dependent protein kinase 4 (Plasmodium falciparum (isolate 3D7)), sequence (Q8IBS5 whole entry, looked up): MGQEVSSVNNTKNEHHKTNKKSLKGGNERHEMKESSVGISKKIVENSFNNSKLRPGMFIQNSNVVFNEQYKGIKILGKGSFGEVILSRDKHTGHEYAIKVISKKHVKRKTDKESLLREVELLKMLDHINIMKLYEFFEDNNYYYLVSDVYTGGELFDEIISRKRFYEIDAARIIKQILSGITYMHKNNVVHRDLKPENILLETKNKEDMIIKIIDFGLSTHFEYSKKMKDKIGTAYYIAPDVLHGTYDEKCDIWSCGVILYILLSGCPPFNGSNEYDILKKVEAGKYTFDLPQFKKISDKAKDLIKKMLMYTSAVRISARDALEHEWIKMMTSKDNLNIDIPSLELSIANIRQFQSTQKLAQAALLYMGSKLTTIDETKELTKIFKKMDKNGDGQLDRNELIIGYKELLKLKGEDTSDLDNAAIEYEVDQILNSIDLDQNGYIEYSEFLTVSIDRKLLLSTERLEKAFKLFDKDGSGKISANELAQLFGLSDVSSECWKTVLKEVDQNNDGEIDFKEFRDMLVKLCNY

Row | SMILES | growth inhibition [1] | inhibition [2] | inhibition [3] | growth inhibition [4] | outcome [5] | outcome [6] | outcome [7] | outcome [8]
1 | O=C(C1CCN(C(c2ccccc2)c2ccc(Cl)c(Cl)c2)CC1)N1CC=CC1 (stereo not given) | 84% (active) | 1% | 7% | 89% (active) | inactive | inactive | inactive | inactive
2 | Cc1cccc2[nH]c(-c3ccc(-c4cccc(NC(=O)CCc5cnc[nH]5)c4)cc3)nc12 | 14% | 13% | 4% | 101% (active) | inactive | inactive | inactive | inactive
3 | Cc1cccc(CN2CCC(C(=O)Nc3ccc(-c4nc5ccccc5[nH]4)cc3)CC2)n1 | 3% | -9% | 6% | 96% (active) | inactive | inactive | inactive | inactive
4 | O=C(Nc1cccc(CN2CCCN(Cc3cccc(O)c3)CC2)c1)c1cc2ccccc2s1 | 75% (active) | 15% | -4% | 101% (active) | inactive | inactive | inactive | inactive
5 | c1cc(CN2CCCCC2)cc(-c2ccc(-c3nc4ccccc4[nH]3)s2)c1 | 100% (active) | 11% | 2% | 101% (active) | inactive | inactive | inactive | inactive
6 | Cc1[nH]n(-c2cccc(Cl)c2)c(=O)c1-c1ccc(Cl)cc1 | 41% | 0% | -8% | 99% (active) | inactive | inactive | inactive | inactive
7 | O=C(CSc1nc2ccc([N+](=O)[O-])cc2s1)Nc1ccccc1-c1ccccc1 | 49% | -1% | 0% | 80% (active) | inactive | inactive | inactive | inactive
8 | Cc1nn(-c2ccccc2)c2c1C(c1ccc(C(C)C)cc1)N1C(=N2)N(Cc2ccccc2)c2ccccc21 (stereo not given) | 37% | 7% | -7% | 95% (active) | inactive | inactive | inactive | inactive
9 | CCOc1ccc2nc(C)cc(NN=Cc3cccc(C)n3)c2c1 | 73% (active) | 6% | 0% | 99% (active) | inactive | inactive | inactive | inactive
10 | O=C(NNC(=O)c1ccc(CCN2CCC(c3nc(COCC(F)(F)F)c(-c4ccc(F)cc4)o3)CC2)cc1)Nc1ccc(Oc2ccccc2)cc1 | 89% (active) | 38% | 4% | 102% (active) | inactive | inactive | inactive | inactive
11 | CCCCCCn1c(Sc2ccc(C#N)c([N+](=O)[O-])c2)nnc1-c1ccccc1 | 41% | 23% | -1% | 97% (active) | inactive | inactive | inactive | inactive
12 | FC(F)(F)c1ccc(Nc2nnnc3ccccc23)cc1 | 82% (active) | 3% | -6% | 90% (active) | inactive | inactive | inactive | inactive
13 | CN1CCCC(CN2CCN(Cc3cccc(-c4cccc(-c5nc6ccccc6[nH]5)c4)c3)CC2)C1 (stereo not given) | 99% (active) | 45% | -8% | 100% (active) | inactive | inactive | inactive | inactive
14 | C=CC[C@H](C[C@H](O)[C@H](Cc1ccccc1)NC(=O)c1nn(-c2ccccc2)nc1C)C(=O)NC1CCCCC1 | 3% | 6% | 5% | 94% (active) | inactive | inactive | inactive | inactive
15 | Cc1cc(-c2cccc(CNC3CCN(C)CC3)c2)ccc1S(=O)(=O)NCCc1ccccn1 | 72% (active) | 22% | 2% | 97% (active) | inactive | inactive | inactive | inactive
16 | Cc1c(F)cc(C(=O)NC2CC2)cc1-c1ccc2c(cnn2S(=O)(=O)c2cccs2)c1 | 68% (active) | 32% | -4% | 92% (active) | inactive | inactive | inactive | inactive
17 | CCOc1cc(Cc2cnc(N)nc2N)cc(OCC)c1OCC | 0% | -1% | 5% | 97% (active) | inactive | inactive | inactive | inactive
18 | O=S(=O)(NCCN1CCCC1)c1cccc(-c2cccc(CNCc3ccsc3)c2)c1 | 55% (active) | 69% (active) | 6% | 101% (active) | inactive | inactive | inactive | inactive
19 | COc1ccc(C(=O)N2CCC3(CC2)C(=O)N(CC(=O)NCC2CCCCC2)CN3c2ccccc2)c(OC)c1 | 99% (active) | 6% | 4% | 100% (active) | inactive | inactive | inactive | inactive
20 | Cc1cc(OCCCN2CCC(NS(=O)(=O)c3ccc(C(F)(F)F)cc3)CC2)c2ccccc2n1 | 24% | 12% | 1% | 95% (active) | inactive | inactive | inactive | inactive

Row | SMILES | growth inhibition [1] | inhibition [2] | inhibition [3] | growth inhibition [4] | outcome [5] | outcome [6] | outcome [7] | outcome [8]
21 | CC(C)NCc1ccc(-c2ccc(NC(=O)c3ccc(C#N)cc3)cc2)cc1 | 0% | 23% | -2% | 90% (active) | inactive | inactive | inactive | inactive
22 | CCNc1cc(C(=O)N[C@@H](Cc2cccc(Cl)c2)[C@H](O)CNC(C)CCCC(C)C)cc(N2CCCCS2(=O)=O)c1 (stereo not given in full) | 78% (active) | 7% | -1% | 98% (active) | inactive | inactive | inactive | inactive
23 | O=C(Nc1ccccc1)Nc1cccc(-c2ccc(-c3nc4ccc(C(F)(F)F)cc4[nH]3)cc2)c1 | 37% | 48% | -3% | 101% (active) | inactive | inactive | inactive | inactive
24 | COc1ccc2ncc(F)c(CCN3CCC(NCc4ccc5c(c4)CCO5)CC3)c2n1 | 30% | 20% | 3% | 100% (active) | inactive | inactive | inactive | inactive
25 | FC(F)(F)c1ccc2nc(-c3cccc(-c4ccc(CNCc5cnn(-c6ccccc6)n5)cc4)c3)[nH]c2c1 | 67% (active) | 14% | -4% | 101% (active) | inactive | inactive | inactive | inactive
26 | CN1CCOc2ccc(Nc3nnc(-c4cccc(-c5cccnc5)c4)o3)cc2C1 | 100% (active) | -4% | -1% | 100% (active) | inactive | inactive | inactive | inactive
27 | CC(C(=O)N1CCCC1)N1CCN(C(c2ccccc2)c2ccccc2)CC1 (stereo not given) | 56% (active) | -2% | 3% | 82% (active) | inactive | inactive | inactive | inactive
28 | Nc1nc(N)c2c(ccc3c2ccn3CCCC(F)(F)F)n1 | 34% | 66% (active) | 0% | 97% (active) | inactive | inactive | inactive | inactive
29 | CCCCN1CCCC[C@H]1[C@@H](O)c1ccnc2ccc(OCC)cc12 | 88% (active) | 6% | -2% | 100% (active) | inactive | inactive | inactive | inactive
30 | CCCCCN1C(=O)N(c2ccc(Cl)c(Cl)c2)C(N(O)C(=O)Nc2ccc(Cl)c(Cl)c2)C1(C)C (stereo not given) | 99% (active) | -2% | 6% | 94% (active) | inactive | inactive | inactive | inactive
31 | CCCCCCCN1CC[C@H](CC(=O)Nc2ccnc3ccc(OC)cc23)[C@@H](CC)C1 | 75% (active) | 14% | -4% | 101% (active) | inactive | inactive | inactive | inactive
32 | O=C(Cc1cccc(Cl)c1)Nc1cccc(-c2c[nH]c3nc(Nc4cccc(OCc5ccccc5)c4)ncc23)c1 | 56% (active) | -1% | -1% | 100% (active) | inactive | inactive | inactive | inactive
33 | CCNc1cc(C(=O)N[C@@H](Cc2ccccc2)[C@H](O)CNC(C)CCCC(C)C)cc(N2CCCS2(=O)=O)c1 (stereo not given in full) | 98% (active) | 2% | 5% | 99% (active) | inactive | inactive | inactive | inactive
34 | O=C(NCCN1CCCC1)c1cccc(-c2ccc(-c3nc4ccc(C(F)(F)F)cc4[nH]3)cc2)c1 | 99% (active) | 34% | -3% | 101% (active) | inactive | inactive | inactive | inactive
35 | N#CCCN1CCN(Cc2cccc(-c3ccc(-c4nc5ccccc5[nH]4)cc3)c2)CC1 | 20% | 18% | -9% | 93% (active) | inactive | inactive | inactive | inactive
36 | Cc1cccc2[nH]c(-c3ccc(-c4cccc(NC(=O)C(=O)c5cccn5C)c4)cc3)nc12 | 17% | 30% | 3% | 98% (active) | inactive | inactive | inactive | inactive
37 | O=C(Nc1ccc(-c2nc3ccccc3[nH]2)cc1)c1ccc(N2CCCC2)c([N+](=O)[O-])c1 | 95% (active) | 43% | -1% | 100% (active) | inactive | inactive | inactive | inactive
38 | CC(C)Sc1nc2c(c(=O)n1Cc1ccco1)C1(CCCCC1)Cc1ccccc1-2 | 99% (active) | 10% | 0% | 100% (active) | inactive | inactive | inactive | inactive
39 | CC1(C)N=C(N)N=C(N)N1c1ccc(Oc2ccccc2)cc1 | 3% | 13% | -6% | 98% (active) | inactive | inactive | inactive | inactive
40 | CCCC(C)NC(=O)[C@H](Cc1ccccc1)NC(=O)c1ccc(O)c(-c2ccc(OC)cc2)c1 (stereo not given in full) | 1% | 12% | 2% | 85% (active) | inactive | inactive | inactive | inactive
